# Results published in PubChem BioAssay (NCI).
# The panel holds about 83,000 compounds, 20% with a hit somewhere; the sample as a whole holds those more often.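 A percent growth of 40 corresponds to 60% growth inhibition; 0 means no net growth; -100 means all cells died. Active threshold: below 10.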 A number with no mark means an inactive call. Activity calls are given as the source filed them.
# Experiments:
# Experiment in all cases: NCI-60 one-dose screen, 48 h (100 = growth as untreated, 0 = no growth, -100 = all killed)
# Conditions in all cases: 10 µM unless noted
# NCI-H23 lung = test system: NCI-H23 lung
# NCI-H226 lung = test system: NCI-H226 lung
# NCI-H322M lung = test system: NCI-H322M lung
# HOP-62 NSCLC = test system: HOP-62 NSCLC
# NCI-H460 lung = test system: NCI-H460 lung
# HOP-92 NSCLC = test system: HOP-92 NSCLC
# NCI-H522 lung = test system: NCI-H522 lung
# A549/ATCC NSCLC = test system: A549/ATCC NSCLC
# 786-0 renal = test system: 786-0 renal
# COLO 205 colon = test system: COLO 205 colon
Structure (SMILES),growth (NCI-H23 lung),growth (NCI-H226 lung),growth (NCI-H322M lung) [%],growth (HOP-62 NSCLC),growth (NCI-H460 lung),growth (HOP-92 NSCLC),growth (NCI-H522 lung),growth (A549/ATCC NSCLC),growth (786-0 renal),growth (COLO 205 colon)
COc1cc(C(=O)/C=C/c2c(-c3cccs3)nc3sc(C)cn23)cc(OC)c1OC,6.64% (active),33.1%,13.3,-8.11% (active),-30.6% (active),-2.76% (active),-2.1% (active),10.6%,7.58% (active),2.63% (active)
COc1cc2ncnc(Nc3ccc(S(=O)(=O)Nc4cc(C)on4)cc3)c2cc1OCCCN1CCOCC1,100%,94%,101,95.8%,110%,87.4%,96.8%,95.3%,107%,106%
O=C(/C=C/c1cccc([N+](=O)[O-])c1)c1ccc(Nc2nc(Nc3ccc(F)cc3)nc(Nc3ccc(Cl)cc3)n2)cc1,81.4%,87.2%,87.6,151%,91.9%,50.9%,82.8%,83%,99.4%,91.2%
Nc1ncc(-c2ccc3ncnc(N4CCc5cc(F)c(Cl)cc54)c3c2)cn1,58.8%,33.6%,25.1,28.7%,38.8%,11.5%,44.1%,28.5%,26%,51.5%
O=C(CNc1ncco1)Nc1ccc(S(=O)(=O)c2ccc(NC(=O)CNc3ncco3)cc2)cc1,4.33% (active),-17.7% (active),75.2,32.7%,-60.4% (active),81%,-96.9% (active),6.88% (active),20.9%,-59.9% (active)
CCN(CC)CCOc1ccc(/C(=C(\C)Cc2ccc(OC)cc2)c2ccc(O)cc2)cc1,59.2%,74.6%,54.5,25.8%,-36.4% (active),2.96% (active),-9.94% (active),19.4%,-37.1% (active),-72.1% (active)
O=C(Nc1ccccc1)Nc1ccccc1CNc1nc(Nc2ccc(OCCN3CCCC3)cc2)ncc1Cl,68.1%,89.4%,91.1,79.3%,-37.7% (active),65.1%,58.6%,59.4%,9.35% (active),33%
O=C1OCC2=C1C(c1cccc(F)c1)c1cc3c(cc1N2CCO)CCC3 (stereo not given),24.7%,39.6%,40.9,26.2%,6.75% (active),58.5%,11.6%,17.3%,32.3%,-25.6% (active)
[2H]C([2H])([2H])Oc1c(F)cccc1/C=C/C(=O)/C=C(O)/C=C/c1cccc(F)c1OC([2H])([2H])[2H],86.1%,108%,102,110%,99.1%,89.4%,87.4%,90.9%,103%,114%
O=C1NC(=O)C(=Cc2cc(-c3ccc(Cl)cc3)n(-c3ccccc3)n2)C(=O)N1,99.3%,82.5%,94,99.4%,98.6%,94.4%,103%,97.4%,82.5%,108%
CCc1ccc(Cc2cnc(NC(=O)c3cc(C)oc3C)s2)cc1,52.8%,66.3%,56.8,56.9%,18.6%,45%,19.6%,34.7%,41.2%,48.6%
N#Cc1c(-c2ccc(Cl)cc2)nc(NN=Cc2cccc(Cl)c2)nc1N1CCOCC1,101%,91.6%,88.7,92.7%,91.6%,89.3%,94.5%,81.9%,70.1%,61%
COc1ccc(-c2cc(-c3ccc(N(C)C)cc3)nc(NC(=O)c3cccnc3)n2)cc1,105%,98.8%,93,100%,96.1%,124%,93%,105%,103%,104%
C=CCOC(=O)C1=C(C)N(CC)C(=O)N(CC)C1c1c(Cl)n(C)c2ccccc12 (stereo not given),78.7%,95.1%,74.4,84.1%,88.1%,21.6%,84.8%,63.7%,91.9%,96.9%
Cc1ccc2nc(/C=C/c3ccc(N(C)C)cc3)cc(C)c2c1,42.1%,64.8%,70.9,32.4%,15.1%,25.7%,25.1%,52.3%,35.1%,23.5%
O=C(Nc1ncc(Cc2ccc(Cl)cc2)s1)C1=NCCCCN1,99%,99.7%,94.9,108%,106%,119%,82.1%,109%,107%,110%
CO[C@H]1/C=C/O[C@@]2(C)Oc3c(C)c(O)c4c(O)c(c5c(nc6cc(C)ccn65)c4c3C2=O)NC(=O)/C(C)=C\C=C\[C@H](C)[C@H](O)[C@@H](C)C(O)[C@@H](C)[C@H](OC(C)=O)[C@@H]1C (stereo not given in full),99.6%,96.1%,97.4,3.22% (active),114%,98.7%,91.1%,104%,95.3%,0.546% (active)
CS(=O)(=O)c1cccc(Nc2ncc3cc(-c4ccccc4Cl)ccc3n2)c1,26.7%,31.1%,26.8,15.3%,5.47% (active),-1.06% (active),-44.3% (active),13.8%,12.2%,-8.05% (active)
COC(=O)[C@@H](Cc1c[nH]c2ccccc12)NC(=O)[C@H](Cc1ccccc1)NCc1ccncc1,97.4%,94.1%,92.8,93.7%,104%,91.5%,73.5%,83.9%,104%,107%
COc1ccc(-c2nc(SCCC(C)C)nc(N/N=C(/C)c3ccc(N)cc3)c2C#N)cc1,92.9%,88.9%,86,89.9%,101%,96.8%,90.6%,98.4%,97.9%,109%
O=C(/C=C/c1ccco1)c1ccc(Nc2ccnc3cc(Cl)ccc23)cc1,82.1%,111%,39.3,104%,36%,41.5%,81.9%,62%,76.6%,90.4%
